From PubChem BioAssay AID588790 (National Center for Advancing Translational Sciences (NCATS), 2011)
In all, about 1,200 compounds went through this assay and about 85 (7%) were called active. Only a selection was taken, and actives are over-represented in it overall. Values without a mark were called inactive. Calls come from the whole dose curve.

Biological target: Beta-2 adrenergic receptor (Homo sapiens) (UniProt P07550)
Test: qHTS assay of beta-arrestin-biased ligands of beta2-adrenergic receptor: Hit Validation with GloSensor; for activation: 0% is about no effect
Details: W9-Glo22F cells, GloSensor cAMP luminescence, beta2AR agonism; activation: at 46.1 µM (top of the series)
Summary of the method: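 Luminescence measured 10 min after GloSensor reagent addition at room temperature. Preceded by compound pinning onto W9-Glo22F cells that had been cultured overnight at 37 deg C under 5% CO2.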
Potency is the fitted concentration of half-maximal effect.

Sequence of Beta-2 adrenergic receptor (Homo sapiens) (P07550 whole entry, looked up): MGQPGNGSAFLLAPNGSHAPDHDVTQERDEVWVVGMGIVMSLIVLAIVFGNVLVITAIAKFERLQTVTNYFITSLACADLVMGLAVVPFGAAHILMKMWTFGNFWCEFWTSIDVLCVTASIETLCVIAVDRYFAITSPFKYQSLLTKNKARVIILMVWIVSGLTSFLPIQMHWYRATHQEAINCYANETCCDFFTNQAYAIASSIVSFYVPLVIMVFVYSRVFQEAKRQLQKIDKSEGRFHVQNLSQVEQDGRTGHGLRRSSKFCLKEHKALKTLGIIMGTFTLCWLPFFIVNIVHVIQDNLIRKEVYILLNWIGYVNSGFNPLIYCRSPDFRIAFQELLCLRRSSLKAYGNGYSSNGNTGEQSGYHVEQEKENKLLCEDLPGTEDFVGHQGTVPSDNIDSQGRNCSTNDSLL

Row | SMILES | activation [%] | Potency
1 | Cc1cccc(NC(=S)N/N=C/c2cccc([N+](=O)[O-])c2)c1 | -1.16 | 
2 | C/C(CC(C)(C)C1CCCCC1)=N\NC(N)=S | -1.16 | 
3 | CCn1c(SCC(=O)N/N=C/C=C\c2ccco2)nc2ccccc21 | 0 | 
4 | O=C(Nc1nc(-c2ccccn2)cs1)Nc1ccc(F)cc1F | 0 | 
5 | Cc1ccc2cccc(SCC(=O)NCC#N)c2n1 | -1.16 | 
6 | CCc1cc2c(=O)[nH]c(-c3ccccn3)nc2s1 | 0.306 | 
7 | C=C(C)CNC(=S)N/N=C/c1ccco1 | 0.306 | 
8 | CCNC(=S)N/N=C(\C)c1cccc(OC)c1 | -1.16 | 
9 | S=c1[nH]c2cc(-c3ccccc3)ccc2o1 | 1.16 | 
10 | CCN(CC)C(=O)CN(c1cccc(OC)c1)S(=O)(=O)c1ccc(C)cc1 | 0.306 | 
11 | COc1cnc(-c2ccccn2)nc1Sc1ccccc1Cl | -1.16 | 
12 | C/C(=N/NC(=O)c1ccoc1C)c1ccc(NC(=O)C2CCCC2)cc1 | -1.16 | 
13 | CC(C)c1ccc(NC(=S)Nc2ccc3cn[nH]c3c2)cc1 | 0.306 | 
14 | Clc1cccc(Cl)c1C1Nc2cccc3cccc(c23)N1 | -1.01 | 
15 | CN(C)CCCn1c(SCC(=O)Nc2nccs2)nnc1-c1ccncc1 | 1.16 | 
16 | COc1ccc(C2CC(O)(c3ccccc3)Oc3cc(OC)c(OC)c(OC)c32)cc1 (stereo unspecified) | 0.306 | 
17 | C[C@H](CO)N1C[C@H](C)[C@@H](CN(C)Cc2ccccc2)Oc2c(NC(=O)Cc3ccccc3)cccc2C1=O | 0.306 | 
18 | Cc1ccc2cccc(SCC(=O)Nc3ccc(F)cc3)c2n1 | 4.96 | 
19 | CCCC1(C(=O)OCC)NC(c2ccc(OC)cc2OC)C2C(=O)N(c3ccc4c(c3)OCCO4)C(=O)C21 (stereo unspecified) | 0.306 | 
20 | COc1cnc(-c2ccccn2)nc1Oc1ccccc1 |  | 29.1 µM (active)
21 | CCC(Sc1nc(C)cc(=O)[nH]1)C(=O)Nc1nc2c(s1)CCCC2 (stereo unspecified) | 4.96 | 

Row | SMILES | activation [%] | Potency
22 | O=C1C=CC(O)(c2cc(=O)c3c(O)cc(O)cc3o2)C=C1 | -1.16 | 
23 | CCCOc1ccc(C(=O)Nc2nc(C)c(Cc3ccc4c(c3)OCO4)s2)cc1 | -1.01 | 
24 | C=C(C)c1cccc(C(C)(C)NC(=O)NC2CCN(Cc3ccccc3)CC2)c1 | 0.306 | 
25 | O=C(Oc1cccc2cccnc12)c1ccc2c(c1)OCCO2 | -1.16 | 
26 | Cc1ccc(C(=O)N/C(=C\c2ccco2)C(=O)NCCc2c[nH]c3ccccc23)cc1 | 0 | 
27 | COC(=O)C1=C(C)N(Cc2ccc(C)cc2)C(=O)/C1=C\c1ccc(O)c(OC)c1 | 3.64 | 
28 | CCC1(C)Nc2ccccc2C(=O)N1O (stereo unspecified) | -1.16 | 
29 | O=[N+]([O-])c1cc(Br)cc(C=Nc2ccc3c(c2)OCO3)c1O | 0 | 
30 | CC1=NN(C(N)=S)C(=O)C1N=Nc1ccccc1 (stereo unspecified) |  | 18.4 µM (active)
31 | S=c1nc2ccccc2c2nc(-c3ccccc3)[nH]n12 |  | 18.4 µM (active)
32 | N#C/C(=C\c1cccc(O)c1)c1nc2ccccc2o1 |  | 6.51 µM (active)
33 | COCCNC(=S)N/N=C(\C)c1ccccc1F |  | 29.1 µM (active)
34 | CC1CCN(c2c(NCc3ccc(C(=O)NCCc4ccc(Cl)cc4)cc3)c(=O)c2=O)CC1 | -1.16 | 
35 | COc1cc(CNc2ccc(O)cc2)cc(Br)c1OCc1ccccc1 |  | 14.6 µM (active)
36 | c1ccc(CCNc2nc(-c3ccccn3)cs2)cc1 | 7.28 | 
37 | CC1CCC(NC(=O)c2ccc(S(C)(=O)=O)cc2)CC1 (stereo unspecified) |  | 29.1 µM (active)
38 | O=c1[nH]c(CSc2cccc[n+]2[O-])nc2ccccc12 | 4.96 | 
39 | O=C(CS(=O)(=O)c1ccccc1)Nc1nc2ccccc2s1 | -1.16 | 
40 | CCOC(=O)C1=C(C)N(c2ccc(OC)cc2)C(=O)/C1=C\c1ccc(O)c(OCC)c1 | 2.48 | 
41 | CCCC(=O)N(c1ccc(F)cc1)C1C=CS(=O)(=O)C1 (stereo unspecified) | -2.48 | 
